# Test results taken from PubChem BioAssay (NCATS).
# Unmarked numbers belong to inactive results. Results filed as inconclusive are left out. Active and inactive are the calls of the source. Unless noted, calls come from the whole dose curve; as a rule, active = well fitted curve in the direction sought with a large enough effect; inconclusive = small, poorly fitted or top-dose-only effect, or another doubt; inactive = no such curve, though single readings can be large; an effect the other way counts as inactive or inconclusive.
# Columns and labels:
# [1] = molecular target: Cytochrome P450 1A2 (Homo sapiens) (UniProt P05177); assay: p450-cyp1a2 (AID 410; calls by dose curve; note: potency is the fitted concentration of half-maximal effect;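 for activity change, negative = inhibition: -100% = full effect of reference inhibitor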)
# Sequence of Cytochrome P450 1A2 (Homo sapiens) (P05177 whole entry, looked up): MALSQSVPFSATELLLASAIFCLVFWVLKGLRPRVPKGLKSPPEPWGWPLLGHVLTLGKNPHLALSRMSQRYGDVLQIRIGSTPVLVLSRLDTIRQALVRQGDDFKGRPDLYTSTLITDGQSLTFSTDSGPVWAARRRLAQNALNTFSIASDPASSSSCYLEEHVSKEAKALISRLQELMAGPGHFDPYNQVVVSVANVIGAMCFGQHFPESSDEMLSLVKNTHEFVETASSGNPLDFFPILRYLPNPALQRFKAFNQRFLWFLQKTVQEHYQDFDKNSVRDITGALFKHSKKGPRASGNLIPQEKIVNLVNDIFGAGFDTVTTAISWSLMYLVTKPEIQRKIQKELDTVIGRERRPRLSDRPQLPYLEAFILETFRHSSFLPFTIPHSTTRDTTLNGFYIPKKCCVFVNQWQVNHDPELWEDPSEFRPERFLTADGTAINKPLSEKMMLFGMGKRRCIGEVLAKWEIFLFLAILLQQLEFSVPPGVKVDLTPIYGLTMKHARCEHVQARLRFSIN
# Summary of the method: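 20nM CYP1A2 with 100uM Luciferin-ME (at Km) in 100mM KPO4; compound preincubated 10 min, NADPH regeneration added, 60 min at room temperature. Luciferin quantified by luminescence after detection reagent; normalized to 57 uM furafylline.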
# [2] = molecular target: Glucocorticoid receptor (Homo sapiens) (UniProt P04150); assay: GR-GFP Redistribution (AID 450;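 active = compounds whose dose series gives a full or clear partial fitted curve of increased nuclear translocation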; note: potency is the fitted concentration of half-maximal effect); conditions: U2OS GR-GFP nuclear translocation, laser cytometry, 2 h
# Sequence of Glucocorticoid receptor (Homo sapiens) (P04150 whole entry, looked up, the tested form may be a part): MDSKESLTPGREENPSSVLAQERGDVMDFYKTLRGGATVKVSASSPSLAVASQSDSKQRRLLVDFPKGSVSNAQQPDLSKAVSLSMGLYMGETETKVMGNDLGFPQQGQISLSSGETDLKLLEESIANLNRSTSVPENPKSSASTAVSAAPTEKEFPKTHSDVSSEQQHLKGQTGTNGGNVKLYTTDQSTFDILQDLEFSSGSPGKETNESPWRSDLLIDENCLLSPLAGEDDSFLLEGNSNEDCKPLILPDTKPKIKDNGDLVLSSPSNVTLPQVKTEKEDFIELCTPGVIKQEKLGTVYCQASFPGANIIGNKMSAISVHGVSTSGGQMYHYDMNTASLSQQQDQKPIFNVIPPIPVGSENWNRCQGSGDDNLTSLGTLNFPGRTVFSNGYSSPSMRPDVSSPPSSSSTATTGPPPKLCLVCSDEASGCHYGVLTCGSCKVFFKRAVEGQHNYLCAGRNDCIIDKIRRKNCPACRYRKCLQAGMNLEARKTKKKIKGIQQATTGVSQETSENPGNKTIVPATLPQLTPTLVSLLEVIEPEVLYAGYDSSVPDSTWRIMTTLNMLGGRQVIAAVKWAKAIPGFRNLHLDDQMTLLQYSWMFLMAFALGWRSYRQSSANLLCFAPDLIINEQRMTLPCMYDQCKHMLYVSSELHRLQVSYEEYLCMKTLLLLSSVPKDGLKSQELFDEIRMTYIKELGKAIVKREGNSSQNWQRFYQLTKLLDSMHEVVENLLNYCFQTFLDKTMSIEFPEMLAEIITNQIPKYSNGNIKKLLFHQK
# [3] = molecular target: Glucocorticoid receptor (Homo sapiens) (UniProt P04150); assay: GR-EFC Redistribution (AID 451; calls by dose curve; note: potency is the fitted concentration of half-maximal effect); conditions: CHO-K1 GR-EFC translocation, beta-gal luminescence, 2 h
# Summary of the method: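 Translocation of GR-ED fusion to nuclear EA restores b-gal, read by luminescence after 1 h room-temperature detection. Engineered CHO-K1 biosensor cells, 1,000/well, exposed 2 h at 37 C to titrations up to 46 uM final.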
# [4] = molecular target: Cytochrome P450 3A4 (Homo sapiens) (UniProt P08684); assay: qHTS Assay for Activators of Cytochrome P450 3A4 (AID 885); note: nearly all actives have a fitted effect of over 65% in size
# Summary of the method: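 20nM CYP3A4 + 25uM Luciferin-PPXE (=KM), 200mM KPO4; cpd 10 min RT; NADPH regen, 60 min RT; stop w/ detection buffer, 20 min; luminescence. Normalized to 57 uM ketoconazole.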
# [5] = Primary qHTS for small molecule stabilizers of the endoplasmic reticulum resident proteome: Secreted ER Calcium Modulated Protein (SERCaMP) assay (AID 1508630); note: % is set by controls: 0 for no effect and ±100 for the full control effect
# Summary of the method: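 GLuc-SERCaMP-expressing SH-SY5Y cells, pretreated 16 h with compound, are challenged with thapsigargin to empty ER calcium stores; after 4 h, coelenterazine is added directly to the medium and luminescence is imaged.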
# [6] = molecular target: Rap guanine nucleotide exchange factor 3 (Homo sapiens) (UniProt O95398); assay: Confirmatory qHTS for antagonist of cAMP-regulated guanine nucleotide exchange factor 3 (EPAC1) (AID 1645880);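 note: plate controls were DMSO only for no effect and full effect of the ATA control for full effect; nearly all actives have a fitted effect of over 55% in size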
# Sequence of Rap guanine nucleotide exchange factor 3 (Homo sapiens) (O95398 whole entry, looked up): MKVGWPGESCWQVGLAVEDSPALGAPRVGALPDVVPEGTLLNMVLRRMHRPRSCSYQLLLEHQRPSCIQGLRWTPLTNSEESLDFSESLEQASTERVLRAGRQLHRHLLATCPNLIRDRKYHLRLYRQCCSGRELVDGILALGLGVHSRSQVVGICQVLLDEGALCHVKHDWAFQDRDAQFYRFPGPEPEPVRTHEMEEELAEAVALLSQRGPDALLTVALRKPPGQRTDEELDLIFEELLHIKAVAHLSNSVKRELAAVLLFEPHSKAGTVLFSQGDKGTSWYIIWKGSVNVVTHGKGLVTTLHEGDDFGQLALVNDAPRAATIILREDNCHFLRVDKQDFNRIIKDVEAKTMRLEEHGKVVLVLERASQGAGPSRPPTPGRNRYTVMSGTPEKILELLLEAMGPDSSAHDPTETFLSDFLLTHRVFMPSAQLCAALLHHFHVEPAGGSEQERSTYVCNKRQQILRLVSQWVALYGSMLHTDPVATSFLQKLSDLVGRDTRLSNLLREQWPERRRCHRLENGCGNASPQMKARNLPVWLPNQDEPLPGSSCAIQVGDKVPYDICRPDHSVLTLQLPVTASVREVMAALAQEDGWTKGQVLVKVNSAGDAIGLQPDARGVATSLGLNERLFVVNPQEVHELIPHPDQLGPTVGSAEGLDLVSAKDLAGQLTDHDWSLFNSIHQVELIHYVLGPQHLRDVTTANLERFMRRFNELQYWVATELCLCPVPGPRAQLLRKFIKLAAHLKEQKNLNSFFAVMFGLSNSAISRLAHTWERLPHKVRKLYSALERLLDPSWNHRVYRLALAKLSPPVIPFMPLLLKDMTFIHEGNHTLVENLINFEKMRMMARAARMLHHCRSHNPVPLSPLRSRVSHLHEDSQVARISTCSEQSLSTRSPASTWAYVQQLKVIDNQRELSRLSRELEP
# Summary of the method: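 Nucleotide exchange uses 100 nM EPAC1, 250 nM RAP1B-BODIPY-GDP and 50 uM GDP, with compounds in a concentration-titration series. After 5 min at room temperature, fluorescence (480 nm ex/540 nm em) is read every 5 min for 30 min. Data are normalized to control ATA and DMSO.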
# [7] = molecular target: Rap guanine nucleotide exchange factor 3 (Homo sapiens) (UniProt O95398); assay: Confirmatory qHTS for agonist of cAMP-regulated guanine nucleotide exchange factor 3 (EPAC1) (AID 1645881);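 note: EPAC1 catalysed release of BODIPY-GDP from Rap1B seen as fluorescence loss; 100% = effect of cAMP agonist control; nearly all actives have a fitted effect of over 75% in size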
# [8] = molecular target: Lysosomal acid glucosylceramidase (Homo sapiens) (UniProt P04062); assay: Glucocerebrosidase-p2 (AID 348; in the data active = potency below about 10 µM; note: potency is the fitted concentration of half-maximal effect); conditions: purified GBA, blue fluorogenic substrate, 40 min
# Sequence of Lysosomal acid glucosylceramidase (Homo sapiens) (P04062 whole entry, looked up): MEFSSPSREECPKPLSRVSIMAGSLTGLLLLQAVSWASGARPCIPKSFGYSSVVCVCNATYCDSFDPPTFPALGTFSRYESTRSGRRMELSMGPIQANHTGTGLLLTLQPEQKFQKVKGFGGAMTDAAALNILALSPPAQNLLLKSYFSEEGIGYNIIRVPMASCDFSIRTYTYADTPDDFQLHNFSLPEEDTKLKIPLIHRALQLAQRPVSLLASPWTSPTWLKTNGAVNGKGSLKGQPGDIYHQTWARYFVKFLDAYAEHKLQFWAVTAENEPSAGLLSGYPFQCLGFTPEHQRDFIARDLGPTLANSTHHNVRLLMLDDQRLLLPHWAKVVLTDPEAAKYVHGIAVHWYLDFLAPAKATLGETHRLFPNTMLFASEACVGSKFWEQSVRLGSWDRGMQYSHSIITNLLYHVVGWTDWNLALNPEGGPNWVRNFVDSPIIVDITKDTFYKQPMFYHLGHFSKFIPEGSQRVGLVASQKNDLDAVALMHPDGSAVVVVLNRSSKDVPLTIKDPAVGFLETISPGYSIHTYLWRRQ
# Summary of the method: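 Compounds titrated from 0.6 nM upwards against 0.2 nM enzyme in pH 5.9 citric acid/KH2PO4, taurocholate, tween-20; blue fluorogenic substrate 80 uM, 40 min room temperature, stopped and read Ex 365/Em 440 for AC50.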
# [9] = AP1 Signaling Pathway (AID 357; active = well fitted curve in either direction with a large enough effect, not every such curve was filed as active;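 note: ME-180 reporter cells stimulated with EGF at its EC50 level; % is set by controls: 0 for no effect and ±100 for the full control effect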); conditions: ME-180 AP-1-bla reporter, EGF-induced, beta-lactamase ratio, 5 h; at 7.69 µM (top of the series) unless noted
# Summary of the method: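 In this screen, ME-180 cells in Opti-MEM with 0.5% dialyzed FBS received EC50 EGF and compound titrations for 5 h. AP-1 reporter beta-lactamase was detected via CCF4 ratio, giving AC50 for positive and negative modulators.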
# [10] = Stat Signaling Pathway (AID 446; active = well fitted curve in either direction with a large enough effect, not every such curve was filed as active;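 note: ME-180 cervical cancer cells given 40 pM IL-6 alongside compound; SIE-controlled beta-lactamase reporter measured as 460/530 nm FRET emission ratio; % is set by controls: 0 for no effect and ±100 for the full control effect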); conditions: ME-180 SIE beta-lactamase reporter, IL-6 stimulated, 5 h; at 7.69 µM (top of the series) unless noted
# Summary of the method: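 ME-180 SIE-bla cells; overnight plating; cpd + IL-6 40 pM, 5 h, 37 C; LiveBLAzer 2.5 h RT; 460/530 nm emission ratio. Normalized to 300 pM IL-6 and 125 nM JAK inhibitor controls.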
# [11] = molecular target: Mitogen-activated protein kinase 10 (Mus musculus) (UniProt Q61831); assay: JNK3 AlphaScreen Assay (AID 530; active = well fitted curve in either direction with a large enough effect, not every such curve was filed as active;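 note: kinase came from lysate of stimulated human HepG2 cells; signal reports phosphorylation of biotinylated GST-cJun 1-79 at Ser73 with 10 µM ATP; % is set by controls: 0 for no effect and ±100 for the full control effect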)
# Summary of the method: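 Compound titrations were preincubated 15 minutes at room temperature with substrate, antibody and pre-activated JNK3-containing HepG2 lysate. Reactions were started with 10 uM ATP and stopped with EDTA-containing bead buffer for AlphaScreen detection.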
# [12] = molecular target: Rap guanine nucleotide exchange factor 4 (Homo sapiens) (UniProt Q8WZA2); assay: Confirmatory qHTS for antagonist of cAMP-regulated guanine nucleotide exchange factor 4 (EPAC2) (AID 1645885); note: nearly all actives have a fitted effect of over 25% in size; note: potency is the fitted concentration of half-maximal effect
# Sequence of Rap guanine nucleotide exchange factor 4 (Homo sapiens) (Q8WZA2 whole entry, looked up): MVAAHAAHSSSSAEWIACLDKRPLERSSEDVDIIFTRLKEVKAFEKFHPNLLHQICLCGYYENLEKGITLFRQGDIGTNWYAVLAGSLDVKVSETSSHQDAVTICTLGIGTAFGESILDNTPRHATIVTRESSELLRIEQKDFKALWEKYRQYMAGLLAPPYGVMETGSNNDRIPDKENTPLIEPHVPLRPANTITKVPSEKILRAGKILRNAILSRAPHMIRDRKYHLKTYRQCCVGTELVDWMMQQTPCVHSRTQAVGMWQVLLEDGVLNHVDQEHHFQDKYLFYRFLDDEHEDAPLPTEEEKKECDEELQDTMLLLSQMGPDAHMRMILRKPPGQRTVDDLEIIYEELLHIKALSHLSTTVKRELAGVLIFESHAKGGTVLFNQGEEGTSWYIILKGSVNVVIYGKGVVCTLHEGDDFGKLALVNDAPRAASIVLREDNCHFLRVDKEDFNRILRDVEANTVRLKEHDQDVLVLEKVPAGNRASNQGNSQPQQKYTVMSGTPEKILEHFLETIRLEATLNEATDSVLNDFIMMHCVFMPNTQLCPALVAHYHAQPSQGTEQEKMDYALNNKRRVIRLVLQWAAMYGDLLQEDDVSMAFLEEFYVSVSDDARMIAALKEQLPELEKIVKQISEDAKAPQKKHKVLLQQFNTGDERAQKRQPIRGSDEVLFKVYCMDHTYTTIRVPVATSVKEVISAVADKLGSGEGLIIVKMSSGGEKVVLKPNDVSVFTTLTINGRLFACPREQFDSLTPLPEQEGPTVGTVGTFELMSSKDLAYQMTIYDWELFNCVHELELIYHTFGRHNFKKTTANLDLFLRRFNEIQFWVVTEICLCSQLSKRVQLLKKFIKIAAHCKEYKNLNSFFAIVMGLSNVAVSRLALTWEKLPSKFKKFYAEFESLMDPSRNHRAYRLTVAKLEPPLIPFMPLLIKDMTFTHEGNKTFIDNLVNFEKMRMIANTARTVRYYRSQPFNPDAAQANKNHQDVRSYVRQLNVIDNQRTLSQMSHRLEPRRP
# [13] = NFAT Signaling Pathway (AID 444; active = well fitted curve in either direction with a large enough effect, not every such curve was filed as active); conditions: Jurkat NFAT-bla M1, carbachol, beta-lactamase ratio, 5 h; at 7.69 µM (top of the series) unless noted
# Summary of the method: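 Read-out: CCF4 FRET ratio (460 nm/530 nm) after 1 h RT dye loading, used for %activity and AC50 from titration series. Cells: Jurkat NFAT-β-lactamase/M1 line, treated with compound plus 1 uM carbachol for 5 h, 37 °C.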
# [14] = molecular target: Rap guanine nucleotide exchange factor 4 (Homo sapiens) (UniProt Q8WZA2); assay: Confirmatory qHTS for agonist of cAMP-regulated guanine nucleotide exchange factor 4 (EPAC2) (AID 1645884);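 note: nucleotide exchange releases bodipy-GDP from Rap1 and this lowers its fluorescence; % is set by controls: 0 for no effect and ±100 for the full control effect; nearly all actives have a fitted effect of over 65% in size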
# [15] = molecular target: 3',5'-cyclic-AMP phosphodiesterase 4B (Homo sapiens) (UniProt Q07343); assay: qHTS Assay for Inhibitors of PDE-IV (AID 607; active = well fitted activation curve with a large enough effect in the main read-out, with a control signal flat, not every such curve was filed as active; note: % of control where 0% means no effect)
# Summary of the method: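 ACTOne HEK293 cells carry a modified cAMP-gated CNG channel and express endogenous PDE4; plated 1000 cells/well, compounds up to 22.9 uM final. Membrane-potential dye fluorescence (ex 535/em 590) was read; parental cells received 10 uM forskolin + 100 uM RO 20-1724.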
# [16] = molecular target: Dual specificity protein kinase CLK4 (Homo sapiens) (UniProt Q9HAZ1); assay: qHTS Assay for Inhibitors of CDC-like Kinase 4 (Kinase-Glo Assay) (AID 1770); note: nearly all actives have a fitted effect of over 65% in size; note: potency is the fitted concentration of half-maximal effect
# Sequence of Dual specificity protein kinase CLK4 (Homo sapiens) (Q9HAZ1 whole entry, looked up): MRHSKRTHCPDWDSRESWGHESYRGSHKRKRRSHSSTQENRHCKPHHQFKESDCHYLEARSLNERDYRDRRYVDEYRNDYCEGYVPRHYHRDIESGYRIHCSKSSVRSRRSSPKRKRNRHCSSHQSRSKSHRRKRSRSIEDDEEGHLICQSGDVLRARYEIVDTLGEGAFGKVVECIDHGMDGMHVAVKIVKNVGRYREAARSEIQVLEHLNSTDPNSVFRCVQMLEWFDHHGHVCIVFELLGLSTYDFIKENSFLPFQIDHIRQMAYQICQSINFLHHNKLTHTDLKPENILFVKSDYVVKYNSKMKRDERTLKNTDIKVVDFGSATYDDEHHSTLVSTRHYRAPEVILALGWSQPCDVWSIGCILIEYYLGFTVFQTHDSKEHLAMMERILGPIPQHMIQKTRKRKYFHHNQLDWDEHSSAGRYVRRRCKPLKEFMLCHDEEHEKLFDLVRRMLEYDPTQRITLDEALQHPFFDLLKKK
# Summary of the method: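 Substrate mix (RS peptide 100 uM, ATP 1 uM) dispensed, compound pinned in, then Clk4 added to 25 nM final. Incubated 4.5 h at RT; Kinase-Glo reagent added, luminescence read after 5 min.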
# [17] = molecular target: Dual specificity protein kinase CLK4 (Homo sapiens) (UniProt Q9HAZ1); assay: qHTS Assay for Inhibitors of CDC-like Kinase 4 (ADP-Glo Assay) (AID 1771); note: nearly all actives have a fitted effect of over 70% in size; note: potency is the fitted concentration of half-maximal effect
# Summary of the method: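 25 nM Clk4 with 100 uM RS repeat peptide and 1 uM ATP (final) in buffer with 2 mM MgCl2, 0.5 mM EGTA, 2.5 mM DTT, 0.01% Triton X-100; 1 h at room temperature; ADP-Glo luminescence for ADP formed.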
# [18] = molecular target: Ubiquitin carboxyl-terminal hydrolase 1 (Homo sapiens) (UniProt O94782); assay: Inhibitors of USP1/UAF1: Pilot qHTS (AID 504865);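 note: rhodamine fluorescence freed from ubiquitin-rhodamine substrate followed over time; top concentration of the series differs between compounds; % is set by controls: 0 for no effect and ±100 for the full control effect; nearly all actives have a fitted effect of over 35% in size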
# Sequence of Ubiquitin carboxyl-terminal hydrolase 1 (Homo sapiens) (O94782 whole entry, looked up): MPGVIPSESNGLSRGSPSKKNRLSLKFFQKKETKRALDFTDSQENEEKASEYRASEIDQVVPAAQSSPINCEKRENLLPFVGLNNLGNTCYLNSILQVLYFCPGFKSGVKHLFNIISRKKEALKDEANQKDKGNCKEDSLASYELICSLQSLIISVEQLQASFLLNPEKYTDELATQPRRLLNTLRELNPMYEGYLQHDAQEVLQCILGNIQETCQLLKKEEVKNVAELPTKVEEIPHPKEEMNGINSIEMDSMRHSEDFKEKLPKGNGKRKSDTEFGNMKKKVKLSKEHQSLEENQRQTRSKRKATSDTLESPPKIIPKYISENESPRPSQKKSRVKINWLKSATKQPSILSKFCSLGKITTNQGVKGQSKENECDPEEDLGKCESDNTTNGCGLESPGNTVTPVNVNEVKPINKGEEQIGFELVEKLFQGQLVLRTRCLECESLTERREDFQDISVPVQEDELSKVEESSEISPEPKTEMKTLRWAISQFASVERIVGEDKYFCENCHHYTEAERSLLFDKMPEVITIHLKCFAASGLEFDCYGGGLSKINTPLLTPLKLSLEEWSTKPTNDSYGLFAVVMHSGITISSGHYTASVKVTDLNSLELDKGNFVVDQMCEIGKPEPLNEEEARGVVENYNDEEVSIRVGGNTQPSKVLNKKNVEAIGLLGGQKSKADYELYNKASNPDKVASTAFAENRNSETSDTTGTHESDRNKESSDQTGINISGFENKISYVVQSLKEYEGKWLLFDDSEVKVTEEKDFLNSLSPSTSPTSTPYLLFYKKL
# Summary of the method: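 In 50mM HEPES pH 7.8 containing 0.5mM EDTA, 1mM TCEP, 0.1 mg/ml BSA and 0.01% Tween-20, 1nM USP1/UAF1 is exposed to compound for 15 min, then Ub-Rho (150nM final) is added and fluorescence is read over time.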
# [19] = molecular target: Dual specificity protein kinase CLK4 (Homo sapiens) (UniProt Q9HAZ1); assay: qHTS Assay for Inhibitors of CDC-like Kinase 4 (ADP-FP Assay) (AID 1795); note: nearly all actives have a fitted effect of over 60% in size; note: potency is the fitted concentration of half-maximal effect
# Summary of the method: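 Clk4 6.25 nM; RS peptide 100 uM; ATP 1 uM; 25 mM Tris pH 7.5, 10 mM MgCl2; 1 h reaction. ADP detected via antibody/orange tracer FP displacement; TG003 positive control.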
Structure (SMILES),Potency [1],Potency [2] [µM],Potency [3] [µM],Potency [4],outcome [5],Potency [6],Potency [7],Potency [8] [µM],"activity change, negative = inhibition [9] [%]","activity, negative = inhibition [10] [%]",Potency [11],Potency [12],"activity change, negative = inhibition [13] [%]",Potency [14],Potency [15],Potency [16],Potency [17],Potency [18],Potency [19]
COC(=O)C1=C(C)NC(C)=C(C(=O)OCCSc2ccccc2)[C@@H]1C,0.794 µM (active),> 46,> 46,inactive,inactive,inactive,inactive,–,–,–,–,–,–,–,–,–,–,–,–
COc1cccc(Cn2c(=O)c(-c3cccs3)nc3cnc(Nc4cccc(OC)c4)nc32)c1,2.51 µM (active),–,> 46,inactive,inactive,inactive,–,> 11.4,-17.2,26.3,inactive,inactive,–,–,–,–,–,–,–
COc1ccc(C(=O)N2CCC[C@@]3(CCN(Cc4cc(C(F)(F)F)cc(C(F)(F)F)c4)C3)C2)cc1,inactive,–,> 46,inactive,inactive,–,inactive,> 11.4,16.8,-1.38,inactive,55.5 µM (active),-5.26,inactive,–,–,–,–,–
COc1ccc(C(=O)N2CCC3(CCN(Cc4cc(C(F)(F)F)cc(C(F)(F)F)c4)CC3)CC2)cc1,inactive,–,> 46,inactive,inactive,–,inactive,> 11.4,7.47,-6.24,inactive,35 µM (active),19.2,inactive,inactive,–,–,–,–
c1ccc(CNc2ccnc(-c3ccc4c(c3)OCO4)n2)cc1,0.398 µM (active),> 46,> 46,inactive,inactive,inactive,–,–,-19.4,-18.3,inactive,inactive,15.5,–,–,–,–,–,–
COc1ccc(C(=O)N2CCC3(CCCN(c4cccc(-c5ccccc5)c4)C3)CC2)cc1,–,–,> 46,–,inactive,inactive,–,> 11.4,11.7,1.07,inactive,inactive,–,–,inactive,–,–,–,–
COCCn1c(=O)c(-c2cccs2)nc2cnc(N3CCOCC3)nc21,–,> 9.22,> 46,–,inactive,inactive,–,> 11.4,-6.06,-8.84,inactive,inactive,2.93,–,inactive,inactive,inactive,inactive,–
CN(C)c1ncnc2ccc(-c3ccccc3C(F)(F)F)cc12,0.631 µM (active),> 46,> 46,inactive,inactive,–,inactive,> 11.4,0.8,-12.7,inactive,44.1 µM (active),20.6,inactive,–,–,–,inactive,inactive
COc1ccccc1CNc1nc(-c2cccnc2)nc2ccccc12,1 µM (active),–,> 46,inactive,inactive,–,inactive,> 11.4,-17.9,-25.3,inactive,–,-5.69,inactive,–,12.6 µM (active),–,inactive,4.47 µM (active)
O=c1c(-c2ccc(F)c(F)c2)nc2cncnc2n1Cc1ccccc1Cl,5.01 µM (active),> 9.22,> 46,inactive,inactive,inactive,inactive,> 11.4,4.57,9.03,inactive,–,-7.38,inactive,–,–,–,–,–
COc1cccc(Nc2ncc3ncc(=O)n(Cc4cccs4)c3n2)c1,1.58 µM (active),> 9.22,> 46,–,inactive,inactive,inactive,> 11.4,–,–,inactive,–,–,inactive,–,0.708 µM (active),0.794 µM (active),inactive,0.501 µM (active)
O=c1c(-c2cccs2)nc2cnc(N3CCOCC3)nc2n1CCc1ccccc1,–,> 9.22,> 46,inactive,inactive,inactive,–,> 11.4,13.2,18.4,–,inactive,19.8,–,–,inactive,inactive,inactive,inactive
COc1cccc(-c2nccc(NCc3cccs3)n2)c1,0.2 µM (active),> 46,> 46,inactive,inactive,–,inactive,> 11.4,-9.78,-0.369,inactive,62.2 µM (active),15.4,inactive,inactive,8.91 µM (active),8.91 µM (active),–,10 µM (active)
